PubChem BioAssay (NCATS)
Results filed as inconclusive are left out. Unmarked numbers belong to inactive results. The source made the active and inactive calls. The call rests on the fitted dose curve; in most records, active means well fitted inhibition curve with a large enough effect; inconclusive means small, poorly fitted or top-dose-only effect; inactive means flat fitted curve, though single readings scatter.

Test system: CP203
Test: qHTS profiling for inhibitors of Plasmodium falciparum proliferation (AID 504749); further: nearly all actives have a fitted effect of over 60% in size;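 on activity, negative = inhibition: 0% = DMSO vehicle and full inhibition = artemisinin control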
Details: P. falciparum in erythrocytes, SYBR Green DNA, 72 h; series mostly up to 28.7 µM; activity, negative = inhibition: at the top concentration
Excerpt: NIH National Institute of Allergy and Infectious Diseases [NIAID] NIH Chemical Genomics Center [NCGC] MLPCN Grant: None Assay Provider: Xinzhuan Su, NIAID NCGC Assay Overview: Plasmodium falciparum is a virulent malarial parasite that kills 1-2 million people worldwide each year. Transmitted by mosquitoes, the sporozoite form of the parasite enters the blood stream to infect hepatocytes, where they become merozoites that infect red blood cells (erythrocytes). Within erythrocytes, merozoites begin a […] cycle of growth and division, after which the parasite is released to infect new red blood cells. Gametocytes, which form within erythrocytes as well, circulate in the bloodstream and are ingested by the mosquito, thereby completing the life cycle. To profile malarial isolates for differential chemical responses and to identify inhibitors of malarial growth, an assay that measures P. falciparum growth and replication within erythrocytes was employed. This assay uses a DNA binding fluorescent dye (SYBR Green) to detect parasite DNA following cell lysis. Because mature erythrocytes lack DNA, only Plasmodium-derived DNA is detected.
NCGC Assay Protocol Summary: The SYBR Green viability assay was adapted from a method described previously (Plouffe et al., 2008). For screening 3 ul culture medium was dispensed into 1536 well black clear bottom plates (Aurora Biotechnologies) using a Multidrop Combi (Thermo Fisher Scientific Inc.), 23 nL compounds in DMSO were added by a pin tool (Kalypsys), and 5 ul of erythrocytes infected with P. falciparum (0.3% parasitemia, 2.5% hematocrit final concentration) were added. The plates were incubated at 37 C in a humidified incubator in 5% CO2 for 72 h, and 2 ul lysis buffer (20 mM Tris HCl, 10 mM EDTA, 0.16% saponin, 1.6% triton X, 10X SYBR Green I supplied as 10,000X […] by Invitrogen) was added to each well. The plates were mixed for 25 sec with gentle shaking and incubated overnight at room temperature in the dark. The following morning, fluorescence intensity at 485(14) nm excitation and 535(25) nm emission wavelengths was measured on an EnVision (Perkin Elmer) plate reader. Plate reads were normalized relative to the control inhibitor (0.29 uM artemisinin) and vehicle (DMSO) wells present on each plate and then corrected by an algorithm using vehicle-only control plates at the beginning and end of the compound plate stack.
Potency means the concentration at half of the fitted maximal effect.

| SMILES | activity, negative = inhibition | Potency |
| --- | --- | --- |
| Oc1cc(O)cc(O)c1 | 7.06% | – |
| Cc1ncc(C[n+]2csc(CCOP(=O)(O)OP(=O)(O)O)c2C)c(N)n1 | 5.07% | – |
| CC1CCC(NC(=O)N(CCCl)N=O)CC1 (stereo not given) | -6.32% | – |
| CCCOc1cc(N)ccc1C(=O)OCCN(CC)CC | -3.57% [at 12.8 µM] | – |
| C[Si](C)(C)O[Si](C)(C)C | -0.118% | – |
| CCC(C)[C@@H](N)C(=O)O (stereo not given in full) | 3.13% | – |
| CCCCCCCCCCCC(=O)N(CCO)CCO | 1.13% | – |
| C=CCCCCCCCCC(=O)OC | -1.18% | – |
| O=C(O)/C=C/C(=O)Nc1ccc(S(=O)(=O)Nc2nccs2)cc1 | 4.35% | – |
| CC(C)O | 6.82% | – |
| CCN(CC)CCCC(C)Nc1cc(/C=C/c2ccccc2Cl)nc2cc(Cl)ccc12 (stereo not given) | – | 10.7 µM (active) |
| CCC(O)c1ccccc1 (stereo not given) | 7.63% | – |
| CCN(CC)CCOC(=O)c1cccnc1 | 7.32% | – |
| COC(=O)CCC[N+](C)(C)C | 11.8% | – |
| Cc1cccc(C)c1NC(=O)NC1=CCCN1C | 3.68% | – |
| O=P(O)(O)O | -0.449% | – |
| c1ccc(-n2cnnn2)cc1 | 5.08% | – |
| CC(/C=C/C=C(\C)C(=O)O[C@@H]1O[C@H](CO[C@@H]2O[C@H](CO)[C@@H](O)[C@H](O)[C@H]2O)[C@@H](O)[C@H](O)[C@H]1O)=C\C=C\C=C(C)\C=C\C=C(/C)C(=O)O[C@@H]1O[C@H](CO[C@@H]2O[C@H](CO)[C@@H](O)[C@H](O)[C@H]2O)[C@@H](O)[C@H](O)[C@H]1O | 0.21% | – |
| CC(C)c1ncc([N+](=O)[O-])n1C | -0.763% | – |
| Cn1cc(NC(=O)c2cc(NC(=O)c3cc(NC=O)cn3C)cn2C)cc1C(=O)NCCC(=N)N | – | 12 µM (active) |

| SMILES | activity, negative = inhibition | Potency |
| --- | --- | --- |
| O=C1CCC(=O)N1CO | 5.52% | – |
| COc1cc(S(C)=O)ccc1-c1nc2ncccc2[nH]1 (stereo not given) | -11.5% | – |
| CNC(=O)c1c(I)c(C(=O)NCC(=O)Nc2c(I)c(C(=O)O)c(I)c(C(=O)NCCO)c2I)c(I)c(N(C)C(C)=O)c1I | -4.36% | – |
| S=C=Nc1ccc(N=C=S)cc1 | -5.5% | – |
| O=C(CCCN1CCN2CCCC2C1)c1ccc(F)cc1 (stereo not given) | -16.4% | – |
| CC1CC(O)CC(C)(C)C1 (stereo not given) | -1.1% | – |
| O=[n+]1ccn([O-])c2ccccc21 | -0.168% | – |
| CCCCO | 6.27% | – |
| CCSc1ccc2c(c1)N(CCCN1CCN(C)CC1)c1ccccc1S2 | -12.2% [at 12.8 µM] | – |
| CCOC(=O)Cc1ccc(-c2ccccc2)cc1 | 3.35% | – |
| CCCCC(CC)COS(=O)(=O)O (stereo not given) | -1.86% | – |
| COc1cc2c(cc1OC)[C@@H](Cc1cc(OC)c(OC)c(OC)c1)[N+](C)(CCCOC(=O)CC/C=C/CCC(=O)OCCC[N+]1(C)CCc3cc(OC)c(OC)cc3[C@H]1Cc1cc(OC)c(OC)c(OC)c1)CC2 (stereo not given in full) | -7.59% | – |
| CCC(Cc1c(I)cc(I)c(O)c1I)C(=O)O (stereo not given) | -1.51% | – |
| N=C(N)n1cccn1 | 0.732% | – |
| CC(CC=O)CCCC(C)(C)O (stereo not given) | -0.16% | – |
| O=C(O)[C@H]1C(=CCO)O[C@H]2CC(=O)N12 | 4.34% | – |
| CO/N=C(\C(=O)N[C@@H]1C(=O)N2C(C(=O)[O-])=C(C[n+]3cccc4c3CCC4)CS[C@H]12)c1csc(N)n1 | 5.25% | – |
| O=C(O)C1=C(CSc2nnnn2CS(=O)(=O)O)CS[C@@H]2[C@H](NC(=O)[C@H](O)c3ccccc3)C(=O)N12 | 1.38% | – |
| O=P(O)(O)OC[C@H](O)CO | 3.06% | – |
| CC(=O)N[C@@H]1C(O[C@H]2O[C@H](C(=O)O)C(O)[C@H](O)[C@H]2O)[C@H](O)[C@@H](CO)O[C@H]1O[C@@H]1C(C(=O)O)O[C@@H](O[C@H]2[C@H](O)[C@@H](CO)OC(O)[C@@H]2NC(C)=O)[C@H](O)[C@H]1O (stereo not given in full) | 13.6% | – |
